Test results reported in PubChem BioAssay (NCI).
The panel holds about 79,000 compounds, 15% with a hit somewhere; the sample as a whole holds those more often. Calls of active or inactive are those of the source. Rule as the data show it: active = growth inhibition above about 70%; inactive = the rest.

Assays:
[1] = NCI Yeast Anticancer Drug Screen. Data for the rad52 strain (AID 147);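 also: 0% = growth of vehicle-treated control cultures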; conditions: S. cerevisiae rad52 mutant growth inhibition, hits give high values
Procedure, shortened: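 Growth of repair-deficient yeast cells was compared between compound-treated and vehicle-treated cultures to give percent inhibition.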

[2] = NCI Yeast Anticancer Drug Screen. Data for the wt1 strain (AID 149);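 also: 0% = growth of vehicle-treated wt1 cultures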; conditions: S. cerevisiae wt1 strain (SPY 50644) growth inhibition, hits give high values
Procedure, shortened: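 Readout: yeast growth inhibition, normalised to vehicle controls, in the wt1 strain exposed to test compounds.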

[3] = NCI Yeast Anticancer Drug Screen. Data for the rad50EPP+ strain (AID 151);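 also: 0% = growth of vehicle-treated control cultures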; conditions: S. cerevisiae rad50 mutant strain, hits give high values
Procedure, shortened: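 Measured: growth inhibition of rad50EPP+ yeast. Reference: vehicle-treated controls. Screen uses strains with defined genetic alterations in DNA damage repair or cell cycle control.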

[4] = NCI Yeast Anticancer Drug Screen. Data for the mgt1 strain (AID 153); conditions: S. cerevisiae mgt1 mutant growth inhibition, hits give high values
Procedure, shortened: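 Compounds were applied to mgt1 mutant yeast, and growth was then compared against vehicle-treated control cultures to give percent inhibition.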

[5] = NCI Yeast Anticancer Drug Screen. Data for the rad50 strain (AID 155);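 also: 0% = growth of vehicle-only cultures of the same strain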; conditions: S. cerevisiae rad50 strain growth inhibition, hits give high values
Procedure, shortened: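 Compounds were tested on a yeast strain with an engineered DNA damage repair alteration; the reported value is growth inhibition normalised to vehicle treatment.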

[6] = NCI Yeast Anticancer Drug Screen. Data for the mec2-1 strain (AID 157); conditions: S. cerevisiae mec2-1 strain, hits give high values
Procedure, shortened: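 Compounds were applied to mec2-1 yeast cells. Their growth was then compared with that of vehicle-treated cultures to give growth inhibition.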

[7] = NCI Yeast Anticancer Drug Screen. Data for the rad14 strain (AID 159);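 also: 0% = growth of vehicle-treated control cultures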; conditions: S. cerevisiae rad14 strain growth inhibition, hits give high values
Procedure, shortened: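 Compound-treated yeast with a defined DNA-repair lesion; growth inhibition normalised to vehicle-treated cultures.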

[8] = NCI Yeast Anticancer Drug Screen. Data for the sgs1 mgt1 strain (AID 161);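 also: 0% = growth of cultures given vehicle only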; conditions: S. cerevisiae sgs1 mgt1 strain, hits give high values
Procedure, shortened: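 This yeast growth screen uses a strain with defined DNA-repair lesions; compound-treated growth is compared with vehicle-treated growth.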

[9] = NCI Yeast Anticancer Drug Screen. Data for the CLN2oe strain (AID 163);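 also: 0% = growth of vehicle-only control cultures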; conditions: S. cerevisiae CLN2oe strain, hits give high values
Procedure, shortened: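 Cells of an engineered yeast line with disturbed cell-cycle regulation are treated with compound. Inhibition of growth is then calculated relative to the vehicle-treated reference.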

[10] = NCI Yeast Anticancer Drug Screen. Data for the cln2 rad14 strain (AID 165);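 also: 0% = growth equal to vehicle treated cultures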; conditions: S. cerevisiae cln2 rad14 strain, hits give high values
Procedure, shortened: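 Strain: cln2 rad14 yeast, altered in cell cycle control and DNA damage repair. Read-out: growth inhibition vs vehicle.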

[11] = NCI Yeast Anticancer Drug Screen. Data for the bub3 strain (AID 167); conditions: S. cerevisiae bub3 mutant strain, hits give high values
Procedure, shortened: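 Growth of a checkpoint-deficient yeast mutant is measured after compound exposure. Values represent inhibition relative to vehicle.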

[12] = NCI Yeast Anticancer Drug Screen. Data for the wt2 strain (AID 169);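 also: 0% = growth of vehicle-treated yeast cultures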; conditions: S. cerevisiae wt2 strain growth inhibition, hits give high values
Procedure, shortened: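 Growth of compound-treated yeast is measured and expressed as inhibition relative to vehicle-only controls.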

[13] = NCI Yeast Anticancer Drug Screen. Data for the mlh1 strain (AID 171);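 also: 0% = growth of vehicle-treated control cultures of the same strain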; conditions: S. cerevisiae mlh1 strain growth inhibition, hits give high values
Procedure, shortened: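 Test agents were incubated with yeast bearing a defined DNA damage repair or cell cycle control alteration; values are growth inhibition normalised to vehicle-treated cultures.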

[14] = NCI Yeast Anticancer Drug Screen. Data for the sgs1 strain (AID 173);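 also: 0% = growth of vehicle-only control cultures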; conditions: S. cerevisiae sgs1 mutant, hits give high values
Procedure, shortened: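 Strain with an altered DNA repair or cell cycle pathway exposed to compound. Growth then measured. Value = inhibition versus vehicle control.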

[15] = NCI Yeast Anticancer Drug Screen. Data for the mlh1 rad18 strain (AID 175); conditions: S. cerevisiae mlh1 rad18 strain growth inhibition, hits give high values
Procedure, shortened: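 A repair-deficient yeast strain is exposed to test compound, and growth is scored relative to vehicle-treated controls.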

[16] = NCI Yeast Anticancer Drug Screen. Data for the rad18 strain (AID 177); conditions: S. cerevisiae rad18 mutant growth inhibition, hits give high values
Procedure, shortened: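 DNA-repair-defective yeast; compound treatment; growth inhibition scored against vehicle.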

[17] = at 5.0 µM (retest, dose inferred, filed as 0.5)
[18] = at 50.0 µM (retest, dose inferred, filed as 5.0)

Measured: growth inhibition

CCCCCCCCNC(=O)C1=C(C)NC(C)=C(C(=O)NCCCCCCCC)C1
inactive: [1]; at 1.2 µM 0% | [1]; at 3.7 µM 1% | [1]; at 11.0 µM 3% | [1]; at 33.0 µM -4% | [1]; at 100.0 µM 3% | [2]; at 1.2 µM 2% | [2]; at 3.7 µM 3% | [2]; at 11.0 µM 1% | [2]; at 33.0 µM 0% | [2]; at 100.0 µM 3% | [3]; at 1.2 µM 0% | [3]; at 3.7 µM -1% | [3]; at 11.0 µM 2% | [3]; at 33.0 µM 11% | [3]; at 100.0 µM 25% | [4]; at 1.2 µM 0% | [4]; at 3.7 µM 0% | [4]; at 11.0 µM 1% | [4]; at 33.0 µM -13% | [4]; at 100.0 µM 4% | [5]; at 1.2 µM -4% | [5]; at 3.7 µM -13% | [5]; [17] 8% | [5]; at 11.0 µM -17% | [5]; at 33.0 µM -3% | [5]; [18] 6% | [5]; at 50.0 µM -29.5% | [5]; at 100.0 µM 4% | [6]; at 1.2 µM 0% | [6]; at 3.7 µM 2% | [6]; [17] -7% | [6]; at 11.0 µM 0% | [6]; at 33.0 µM -4% | [6]; [18] 14% | [6]; at 50.0 µM -5.25% | [6]; at 100.0 µM 7% | [7]; at 1.2 µM 1% | [7]; at 3.7 µM 0% | [7]; at 11.0 µM 2% | [7]; at 33.0 µM 4% | [7]; at 100.0 µM 11% | [8]; [17] -7% | [8]; [18] 4% | [8]; at 50.0 µM 0.45% | [9]; at 1.2 µM 4% | [9]; at 3.7 µM 2% | [9]; at 11.0 µM -1% | [9]; at 33.0 µM 0% | [9]; at 100.0 µM 2% | [10]; [17] 42% | [10]; [18] 2% | [10]; at 50.0 µM 35.4% | [11]; at 1.2 µM 0% | [11]; at 3.7 µM 0% | [11]; [17] 35% | [11]; at 11.0 µM 0% | [11]; at 33.0 µM 0% | [11]; [18] -4% | [11]; at 50.0 µM -6.55% | [11]; at 100.0 µM 2% | [12]; at 1.2 µM 1% | [12]; at 3.7 µM 1% | [12]; at 11.0 µM 0% | [12]; at 33.0 µM 1% | [12]; at 100.0 µM 2% | [13]; at 1.2 µM 0% | [13]; at 3.7 µM 2% | [13]; at 11.0 µM 0% | [13]; at 33.0 µM 2% | [13]; at 100.0 µM 8% | [14]; at 1.2 µM 2% | [14]; at 3.7 µM 3% | [14]; at 11.0 µM -3% | [14]; at 33.0 µM 3% | [14]; at 100.0 µM 14% | [15]; [17] 8% | [15]; [18] -5% | [15]; at 50.0 µM -23.8% | [16]; at 1.2 µM -1% | [16]; at 3.7 µM -2% | [16]; at 11.0 µM -4% | [16]; at 33.0 µM -8% | [16]; at 100.0 µM 2%

COc1cccc2nc3ccccc3nc12
active: [1]; at 33.0 µM 90% | [1]; at 100.0 µM 97% | [2]; at 100.0 µM 91% | [3]; at 33.0 µM 79% | [3]; at 100.0 µM 94% | [4]; at 33.0 µM 75% | [4]; at 100.0 µM 95% | [5]; at 33.0 µM 91% | [5]; at 50.0 µM 83.6% | [5]; at 100.0 µM 97% | [6]; at 100.0 µM 89% | [7]; at 100.0 µM 82% | [9]; at 100.0 µM 91% | [11]; at 100.0 µM 94% | [12]; at 100.0 µM 96% | [13]; at 100.0 µM 97% | [14]; at 100.0 µM 88% | [16]; at 33.0 µM 84% | [16]; at 100.0 µM 95%
inactive: [1]; at 1.2 µM 1% | [1]; at 3.7 µM 7% | [1]; at 11.0 µM 34% | [2]; at 1.2 µM -2% | [2]; at 3.7 µM -2% | [2]; at 11.0 µM 3% | [2]; at 33.0 µM 45% | [3]; at 1.2 µM 1% | [3]; at 3.7 µM 8% | [3]; at 11.0 µM 34% | [4]; at 1.2 µM 1% | [4]; at 3.7 µM 1% | [4]; at 11.0 µM 6% | [5]; at 1.2 µM 2% | [5]; at 3.7 µM 15% | [5]; [17] -22% | [5]; at 11.0 µM 45% | [5]; [18] 65% | [6]; at 1.2 µM -2% | [6]; at 3.7 µM 2% | [6]; [17] -5% | [6]; at 11.0 µM 4% | [6]; at 33.0 µM 35% | [6]; [18] 17% | [6]; at 50.0 µM 31.3% | [7]; at 1.2 µM -2% | [7]; at 3.7 µM 0% | [7]; at 11.0 µM 2% | [7]; at 33.0 µM 30% | [8]; [17] -19% | [8]; [18] 5% | [8]; at 50.0 µM 4.55% | [9]; at 1.2 µM 0% | [9]; at 3.7 µM 1% | [9]; at 11.0 µM 1% | [9]; at 33.0 µM 48% | [10]; [17] -14% | [10]; [18] 18% | [10]; at 50.0 µM 9.4% | [11]; at 1.2 µM 1% | [11]; at 3.7 µM -11% | [11]; [17] -25% | [11]; at 11.0 µM 2% | [11]; at 33.0 µM 56% | [11]; [18] 19% | [11]; at 50.0 µM 24.9% | [12]; at 1.2 µM -2% | [12]; at 3.7 µM -1% | [12]; at 11.0 µM 8% | [12]; at 33.0 µM 50% | [13]; at 1.2 µM 0% | [13]; at 3.7 µM 3% | [13]; at 11.0 µM -2% | [13]; at 33.0 µM 51% | [14]; at 1.2 µM -6% | [14]; at 3.7 µM -8% | [14]; at 11.0 µM 0% | [14]; at 33.0 µM 38% | [15]; [17] -3% | [15]; [18] 36% | [15]; at 50.0 µM 43.1% | [16]; at 1.2 µM -3% | [16]; at 3.7 µM -2% | [16]; at 11.0 µM 16%
